Active and inactive are the calls of the source. Rule for the calls: active = hit-call score of the fitted dose curve at least 0.9, where 1 is the maximum; inactive = score below 0.9.
read-out: Phosphatase and tensin (PTEN), PTEN (gene 5728); experiment: LTEA_HepaRG_PTEN: Life Technologies and Expression Analysis (LTEA) Assay for Phosphatase and tensin (PTEN) using HepaRG (AID 2283523); details: mRNA level, 48 h; actives raise or lower the signal
Procedure: LTEA_HepaRG is a cell based, multiplexed-readout assay that uses HepaRG, a human liver cell line, with measurements taken at 48 hours after chemical dosing on a 96-well plate.LTEA_HepaRG_PTEN is one of 102 assay component(s) measured in the LTEA HepaRG cell culture assay. It is a marker of Cell proliferation, survival, death.Data from the assay component LTEA_HepaRG_PTEN was analyzed into 1 endpoint. This assay endpoint, LTEA_HepaRG_PTEN, was analyzed with bidirectional fitting relative to DMSO as the negative control and baseline of activity. Using a type of inducible reporter, measures of mRNA induction for gain or loss-of-signal activity can be used to understand regulation of transcription factor activity. To generalize the intended target to other relatable targets, this assay endpoint is annotated to the phosphatase intended target family, where the subfamily is dual-specific phosphatase.
A total of 1060 chemcials from the ToxCast library were tested in eight-point concentration-response experiments. Cell culture and cytotoxicity assays were conducted at Thermo Fisher Scientific's Custom Services facility (Madison, WI). A single lot of human HepaRG cells (Thermo Fisher Scientific, Frederick, MD) was used for the cell culture experiments. 96-well format collagen type I coated plates of human HepaRG cells were prepared using established methods. Briefly, cryopreserved HepaRG cells were thawed, plated at a density of approximately 100,000 cells/well in HepaRG Thaw, Plate, and General Purpose media (HPRG770, Thermo Fisher Scientific), and incubated for 48 hours. 0.5% DMSO was selected as vehicle control to balance the requisite need of DMSO in HepaRG cultures to maintain differentiation (for example, baseline metabolism, proportions of hepatocytes vs. cholangiocytes), while enabling further hepatic receptor pathway activation (for example, PXR and CAR) in response to chemical exposure. 48 hours after plating, the culture medium was replaced with HepaRG Serum-Free Incudtion Media. Cells were exposed to each test chemical in duplicate and maintained in CO2 incubators for another 48 hours. Chemical plates were thawed to room temperature and 200x concentrations of treatment groups were prepared. 8-point conentration-reponse curves were made with the highest exposure at 100 uM, followed by half-log dilutions, all in 0.5% DMSO. Each test plate contained variouse controls, induction positive controls (1mM phenobarbital), cytotoxicity positive controls ([…] aflatoxin B1), vehicle controls (0.5% DMSO), and total lysis controls (0.5% DMSO). Cell morphology images were taken using an Essen IncuCyte FLR automated microscope, with six 96-well plates imaged in about 24 minutes. Images were captured and exported and JPEG files. Spent culture media was transfered to black-well plates for the LDH assay, and remaining media was sorted at -80 C for later use. Cells were treated with RLT buffer and frozen until shipped for gene expression analysis. Total RNA was isolated from the cell suspension in 75 uL of Buffer RLT (Qiagen, Germantown, MD 20874) by Quintiles/Expression Analysis (Durham, NC) using a custom isolation procedure. Total RNA from each plate well was transferred to a preamplification plate. Fluidigm's 96.96 Dynamic ArrayTM (Fluidigm, Amsterdam, the Netherlands) technology was used for gene expression analyses by quantitative reverse transcription polymerase chain reaction (qRT-PCR, performed by Quintiles/Expression Analysis, Durham, NC)89. Standard TaqManTM Assays (Applied Biosystems/ThermoFisher Scientific, Foster City, CA) were used to assess the expression of 93 genes selected based on their selectivity and sensitivity to important hepatic receptors known to be modulated by environmental chemicals; importance in human hepatocyte functionality; and hepatotoxicity. […]

Row | Structure (SMILES) | outcome | AC50
1 | C[C@]12CCC(=O)C=C1CC[C@@H]1[C@@H]2CC[C@@]2(C)[C@H]1CC[C@]2(C)O | inactive | 
2 | C[C@]12CCC(=O)C=C1CC[C@@H]1[C@@H]2CC[C@]2(C)C(=O)CC[C@@H]12 | inactive | 
3 | CC1=C2C[C@H]3[C@@H](CC=C4C[C@@H](O)CC[C@@]43C)[C@@H]2CC[C@]12O[C@@H]1C[C@H](C)CN[C@H]1[C@H]2C | inactive | 
4 | CCC(C)c1cc([N+](=O)[O-])cc([N+](=O)[O-])c1O (stereo not given) |  | 5.41 µM (active)
5 | COS(=O)(=O)OC | inactive | 
6 | CCOCCOC(C)=O | inactive | 
7 | Cc1cc2c3c(c1)C(c1ccccc1)=N[C@@H](NC(=O)c1ccncc1)C(=O)N3CC2 | inactive | 
8 | C=CC(N)=O | inactive | 
9 | Nc1ccc(-c2ccc(N)cc2)cc1 | inactive | 
10 | O=S(=O)(O)C(F)(F)C(F)(F)C(F)(F)C(F)(F)C(F)(F)C(F)(F)F |  | 10.3 µM (active)
11 | O=C(NC(=O)c1cc(F)c(F)cc1Cl)Nc1cc(F)ccc1N1CCC(C(=O)O)CC1 | inactive | 
12 | CCSC(=O)N(CC)C1CCCCC1 | inactive | 
13 | Cc1ccccc1CO[C@@H]1C[C@@]2(C(C)C)CC[C@]1(C)O2 | inactive | 
14 | CCC(C)(c1ccc(O)cc1)c1ccc(O)cc1 | inactive | 
15 | CCCCCCCCCC[N+](C)(C)CCCCCCCCCC |  | 83.2 µM (active)
16 | CN(C)CCO | inactive | 
17 | CN(C)c1nc(=O)n(C2CCCCC2)c(=O)n1C | inactive | 
18 | Cc1cccc([N+](=O)[O-])c1 | inactive | 
19 | Cc1cc(O)ccc1Cl | inactive | 
20 | Cc1ccccc1O | inactive | 

Row | Structure (SMILES) | outcome | AC50
21 | COc1ccc(O)c(C(C)(C)C)c1 | inactive | 
22 | CCOP(=S)(OCC)SCSC(C)(C)C | inactive | 
23 | CCCCCCCCCc1ccc(O)cc1 | inactive | 
24 | NS(=O)(=O)C(F)(F)C(F)(F)C(F)(F)C(F)(F)C(F)(F)C(F)(F)C(F)(F)C(F)(F)F |  | 26.2 µM (active)
25 | ClC1=C(Cl)[C@]2(Cl)[C@@H]3[C@@H](Cl)[C@H]4O[C@H]4[C@@H]3C1(Cl)C2(Cl)Cl | inactive | 
26 | CCCCCCOC(=O)c1ccccc1C(=O)OCCCCCC | inactive | 
27 | Oc1ccc(Cl)cc1Cl | inactive | 
28 | O=C(O)C(F)(F)C(F)(F)C(F)(F)C(F)(F)C(F)(F)F | inactive | 
29 | CCC(C)(CC)c1cc(NC(=O)c2c(OC)cccc2OC)on1 | inactive | 
30 | CCCN(CCC)N=O | inactive | 
31 | O=C(NC(=O)c1c(F)cccc1F)Nc1cc(Cl)c(OC(F)(F)C(F)F)c(Cl)c1 | inactive | 
32 | CCNc1nc(NC(C)C)nc(SC)n1 | inactive | 
33 | CO/C=C(/C(=O)OC)c1ccccc1COc1cccc(C(F)(F)F)n1 | inactive | 
34 | CCCCCCCCOC(=O)c1ccccc1C(=O)OCCCCCCCC | inactive | 
35 | c1ccc(-c2ccccc2)cc1 | inactive | 
36 | ClC1=C(Cl)[C@]2(Cl)[C@@H]3[C@@H]4C[C@@H]([C@H]5O[C@@H]45)[C@@H]3[C@@]1(Cl)C2(Cl)Cl |  | 0.0333 µM (active)
37 | c1cc2ccc3cccc4ccc(c1)c2c34 | inactive | 
38 | Nn1cnnc1 | inactive | 
39 | O=S(=O)(O)C(F)(F)C(F)(F)C(F)(F)C(F)(F)F | inactive | 
40 | Clc1ccc(Cl)cc1 | inactive | 

Reference: PubChem BioAssay (EPA / NIEHS)
